± gives the standard deviation.
Experiments:
Conditions in all cases: modulator concentration 10 µM
[1] = system: RAW-Dual (murine macrophage reporter line); assay: NF-kB reporter (SEAP) activity fold change vs agonist alone; higher = enhanced NF-kB activity
Summary of the method: (§1)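 RAW-Dual murine macrophage reporter cells were plated at 50 000 per well in 384-well plates, pin-transferred compound to 10 μM final, and pre-incubated for 1 hour at 37 °C before a PRR agonist was added and the cells incubated overnight. NF-κB activity was read from supernatant SEAP with QUANTI-Blue at 620 nm absorbance, and IRF activity from Lucia luciferase with QUANTI-Luc by luminescence. Each signal was expressed as fold change by dividing by the mean agonist-only control on the same plate. Two replicate plates were averaged, with errors obtained by propagation.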

[2] = system: RAW-Dual (murine macrophage reporter line); assay: IRF reporter (Lucia luciferase) activity fold change vs agonist alone; higher = enhanced IRF activity
Summary of the method: as §1

[3] = system: RAW-Dual (murine macrophage reporter line); assay: viability score (confluency relative to resting cells, overnight) (fraction); higher = more viable, active = viable (0.7 or more)
Summary of the method: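 RAW-Dual macrophages in 384-well plates were exposed overnight to compound at 10 μM final. Confluency was imaged with IncuCyte, and two confluency masks were generated with IncuCyte software over all imaged wells. The viability score is confluency expressed relative to resting cells. Compounds were called viable if both masks exceeded 70% of resting cells.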

[4] = agonist: CpG ODN 1826 0.5 ug/mL

Structure (SMILES) | NF-kB reporter [1, 4] | NF-kB reporter ([1]; agonist: LPS 0.1 ug/mL) | NF-kB reporter ([1]; agonist: MPLA […]) | IRF reporter ([2]; agonist: 3'3'-cGAMP 10 ug/mL) | IRF reporter ([2]; agonist: LPS 0.1 ug/mL) | IRF reporter ([2]; agonist: MPLA […]) | viability score [3]
Cc1ccc(OCCCOc2cccc3cccnc23)c(Br)c1 | 0.998 ± 0.071 | 1.01 ± 0.078 | 1.01 ± 0.027 | 0.829 ± 0.053 | 0.935 ± 0.13 | 0.981 ± 0.21 | 0.998 (active)
NS(=O)(=O)c1cc(Cl)c(Cl)c(S(N)(=O)=O)c1 [Prestw-809] | 1.15 ± 0.13 | 1.02 ± 0.083 | 0.953 ± 0.046 | 0.916 ± 0.067 | 0.92 ± 0.093 | 0.911 ± 0.16 | 1 (active)
CCOC(=O)C1=C(C)NC(C)=C(C(=O)OC)C1c1ccc(C)cc1 (configuration not stated) | 0.782 ± 0.069 | 0.743 ± 0.062 | 1.2 ± 0.046 | 0.815 ± 0.13 | 0.914 ± 0.039 | 1.34 ± 0.087 | 0.935 (active)
COc1cccc(CC(=O)Nc2ccc(CC(=O)N3CCC(O)CC3)cc2)c1 | 1.07 ± 0.35 | 1.06 ± 0.091 | 1.06 ± 0.074 | 0.884 ± 0.03 | 1.1 ± 0.13 | 1.37 ± 0.19 | 0.945 (active)
CCN(CC)CCOC(=O)C(c1ccccc1)c1ccccc1.Cl | 0.913 ± 0.08 | 0.887 ± 0.067 | 0.965 ± 0.084 | 1.58 ± 0.074 | 1.29 ± 0.12 | 1.49 ± 0.12 | 0.941 (active)
CCOC(=O)c1ccccc1NC(=O)CN(c1cc(C)ccc1OC)S(C)(=O)=O | 1.05 ± 0.097 | 1.03 ± 0.068 | 0.994 ± 0.047 | 1.01 ± 0.21 | 1.05 ± 0.11 | 1 ± 0.2 | 1 (active)
Cn1c(=O)[nH]c2nnc(-c3ccncc3)nc2c1=O | 0.815 ± 0.07 | 0.872 ± 0.077 | 1.07 ± 0.12 | 0.935 ± 0.05 | 1.32 ± 0.15 | 1.47 ± 0.2 | 1.02 (active)
CN(C)C=C1C(=O)N(c2nc3ccccc3s2)N=C1CSc1ccc(Cl)cc1 | 0.945 ± 0.078 | 1.02 ± 0.067 | 0.916 ± 0.058 | 0.843 ± 0.029 | 1.42 ± 0.12 | 1.15 ± 0.073 | 1.01 (active)
Cc1cccc(CN2CCN(C(c3ccccc3)c3ccc(Cl)cc3)CC2)c1.Cl.Cl (configuration not stated) | 0.289 ± 0.013 | 0.913 ± 0.1 | 1.44 ± 0.082 | 1.35 ± 0.068 | 1.28 ± 0.27 | 1.27 ± 0.35 | 0.272 (inactive)
S=C(NCCN1CCCCC1)NCc1ccccc1 | 0.962 ± 0.14 | 1 ± 0.055 | 0.99 ± 0.12 | 1.01 ± 0.035 | 1.33 ± 0.14 | 1.22 ± 0.12 | 1.01 (active)
Cc1cccc(C(=O)NC(Nc2ccccc2C(F)(F)F)C(Cl)(Cl)Cl)c1 (configuration not stated) | 0.896 ± 0.079 | 1.05 ± 0.077 | 1.22 ± 0.23 | 0.948 ± 0.05 | 1.22 ± 0.2 | 1.26 ± 0.4 | 1.01 (active)
O=C(CCCc1ccccc1)NCC1(O)CCCC1 | 0.858 ± 0.079 | 0.968 ± 0.078 | 0.867 ± 0.049 | 0.968 ± 0.05 | 0.977 ± 0.061 | 0.917 ± 0.23 | 1.01 (active)
O=C(CCn1cnc2ccccc2c1=O)NCC1CCCN1c1ccccc1 (configuration not stated) | 1.05 ± 0.054 | 1 ± 0.086 | 0.987 ± 0.046 | 0.983 ± 0.053 | 1.3 ± 0.086 | 1.2 ± 0.14 | 0.995 (active)
COC(CNC(=O)CSc1ccc(F)cc1)c1ccc(C)s1 (configuration not stated) | 1.07 ± 0.33 | 1.1 ± 0.067 | 1.05 ± 0.067 | 0.898 ± 0.03 | 1.06 ± 0.16 | 1.11 ± 0.1 | 0.985 (active)
CC12CCC3c4ccc(O)cc4CCC3C1CCC2OC(=O)CCC1CCCC1 (configuration not stated) | 1.02 ± 0.093 | 0.997 ± 0.09 | 0.867 ± 0.082 | 0.969 ± 0.03 | 1.15 ± 0.15 | 1.21 ± 0.14 | 0.98 (active)
O=[N+]([O-])c1ccc(N2CCOCC2)c(-c2nnn[nH]2)c1 | 0.98 ± 0.25 | 1.05 ± 0.11 | 0.918 ± 0.085 | 0.938 ± 0.045 | 1.11 ± 0.14 | 1.29 ± 0.17 | 0.996 (active)
Cc1cccc(NC(=O)C(=Cc2ccco2)NC(=O)c2ccccc2I)c1 | 1.06 ± 0.087 | 1.06 ± 0.081 | 1.01 ± 0.072 | 0.953 ± 0.076 | 1.15 ± 0.099 | 1.11 ± 0.15 | 1.01 (active)
Cc1ccc2[nH]c(=O)c(-c3cc(-c4ccccc4)c4ccccc4n3)c(-c3ccccc3)c2c1 | 0.938 ± 0.081 | 1.1 ± 0.11 | 0.816 ± 0.051 | 1.08 ± 0.037 | 1.17 ± 0.19 | 1.04 ± 0.072 | 1.02 (active)

Structure (SMILES) | NF-kB reporter [1, 4] | NF-kB reporter ([1]; agonist: LPS 0.1 ug/mL) | NF-kB reporter ([1]; agonist: MPLA […]) | IRF reporter ([2]; agonist: 3'3'-cGAMP 10 ug/mL) | IRF reporter ([2]; agonist: LPS 0.1 ug/mL) | IRF reporter ([2]; agonist: MPLA […]) | viability score [3]
CC(=NN1CCN(Cc2cccc3ccccc23)CC1)c1ccc(Br)cc1 | 1.08 ± 0.12 | 1.04 ± 0.071 | 1.08 ± 0.044 | 1 ± 0.13 | 1.05 ± 0.12 | 1.11 ± 0.29 | 1 (active)
Cc1cccc(CSc2nn3c(=O)c(C)nnc3s2)c1 | 1.06 ± 0.086 | 0.937 ± 0.1 | 0.907 ± 0.085 | 0.925 ± 0.031 | 1.25 ± 0.2 | 1.26 ± 0.25 | 1.01 (active)
CN1CCN(C2CC(=O)N(c3ccc(N4CCOCC4)cc3)C2=O)CC1 (configuration not stated) | 0.963 ± 0.079 | 0.945 ± 0.096 | 0.864 ± 0.065 | 1.01 ± 0.025 | 1.37 ± 0.11 | 1.13 ± 0.29 | 1.01 (active)
O=C(Nc1nc2cccc(-c3ccc(CN4CCS(=O)(=O)CC4)cc3)n2n1)C1CC1 | 0.0988 ± 0.0077 | 0.639 ± 0.07 | 0.873 ± 0.05 | 0.79 ± 0.047 | 0.851 ± 0.2 | 0.845 ± 0.25 | 0.834 (active)
COc1ccc(Cl)cc1C(=O)Nc1cc(C(F)(F)F)cc(C(F)(F)F)c1 | 1.03 ± 0.082 | 1.01 ± 0.059 | 0.962 ± 0.086 | 0.966 ± 0.024 | 1.54 ± 0.26 | 1.19 ± 0.23 | 1.01 (active)
O=C1NC(=O)C(=Cc2ccc(F)cc2)S1 | 0.667 ± 0.052 | 0.951 ± 0.062 | 0.91 ± 0.032 | 0.773 ± 0.16 | 1.02 ± 0.089 | 1.02 ± 0.16 | 0.988 (active)
NC(CO)(CO)CO | 1.16 ± 0.24 | 1.1 ± 0.22 | 1.01 ± 0.11 | 0.964 ± 0.11 | 1.19 ± 0.12 | 0.966 ± 0.15 | 1 (active)
O=C(CCN1C(=O)c2cccc([N+](=O)[O-])c2C1=O)Nc1ccc(F)cc1 | 1.01 ± 0.13 | 1.02 ± 0.069 | 1.02 ± 0.035 | 0.875 ± 0.082 | 0.958 ± 0.099 | 1.07 ± 0.23 | 1 (active)
CCCCC(=O)N(Cc1ccc(-c2ccccc2-c2nn[nH]n2)cc1)[C@H](C(=O)O)C(C)C | 1.04 ± 0.16 | 1.03 ± 0.15 | 0.903 ± 0.05 | 0.589 ± 0.054 | 0.855 ± 0.14 | 0.704 ± 0.12 | 0.996 (active)
Cc1nnc(NC(=O)c2ccccc2C(=O)O)s1 | 0.982 ± 0.13 | 0.969 ± 0.063 | 0.983 ± 0.051 | 1.11 ± 0.28 | 1.01 ± 0.055 | 1.04 ± 0.085 | 0.998 (active)
Cl.Nc1ccn([C@@H]2O[C@H](CO)[C@@H](O)[C@@H]2O)c(=O)n1 | 1.61 ± 0.12 | 1.13 ± 0.068 | 1.06 ± 0.047 | 0.87 ± 0.13 | 1.03 ± 0.1 | 0.8 ± 0.079 | 0.579 (inactive)
COc1ccc(-c2cc(=O)oc3cc(OCc4cc5c(cc4Cl)OCO5)ccc23)cc1 | 0.738 ± 0.058 | 0.829 ± 0.13 | 1.08 ± 0.11 | 0.983 ± 0.053 | 1.17 ± 0.068 | 1.16 ± 0.15 | 1.01 (active)
CC(=NN1CCN(Cc2cccc3ccccc23)CC1)c1ccc(O)cc1 | 0.841 ± 0.062 | 0.886 ± 0.079 | 0.988 ± 0.026 | 0.849 ± 0.031 | 0.946 ± 0.1 | 0.963 ± 0.14 | 0.996 (active)
CC(C)CCn1c(COc2ccccc2)nc2ccccc21 | 0.892 ± 0.067 | 1.02 ± 0.078 | 0.995 ± 0.028 | 0.914 ± 0.033 | 1.04 ± 0.048 | 1.09 ± 0.1 | 0.999 (active)
COc1ccccc1N1CCN(CCCNc2cc(=O)n(C)c(=O)n2C)CC1.Cl | 1.2 ± 0.3 | 1.08 ± 0.34 | 0.954 ± 0.085 | 0.959 ± 0.029 | 1.21 ± 0.4 | 1.12 ± 0.092 | 0.996 (active)
CCCCOc1cc(C(=O)NCCN(CC)CC)c2ccccc2n1.Cl | 0.759 ± 0.17 | 1.04 ± 0.18 | 1.04 ± 0.067 | 0.776 ± 0.039 | 1.41 ± 0.41 | 1.82 ± 0.14 | 0.93 (active)
CC(C)CSc1nnc2c(n1)[nH]c1ccccc12 | 1.06 ± 0.083 | 1.01 ± 0.072 | 0.967 ± 0.039 | 0.955 ± 0.2 | 1.05 ± 0.047 | 0.885 ± 0.14 | 0.998 (active)
Oc1ccc(N=Cc2ccccc2)cc1 | 1.38 ± 0.18 | 1.2 ± 0.079 | 2.67 ± 0.18 | 0.605 ± 0.037 | 0.924 ± 0.082 | 1.58 ± 0.35 | 0.988 (active)

— the supplement of paper PMC10646978
